Hits are enriched below; roughly 6.5% of the tested compounds scored in any of these assays.
HepG2 tox = counter-screen for TGF-b inhibitors: cytotoxicity in HepG2 cells. HepG2 CAGA-GFP viability, ATP luminescence, 18 h. Potency, µM (top dose mostly 46.1 µM), without a hit: top-dose activity change, negative = cytotoxicity, actives largely listed as cytotoxic. 0.76% of 410,000 active. AID 588856; further: potency means the concentration at half of the fitted maximal effect
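CellTiter-Glo luminescence gave cytotoxicity after 18 hours at 37 degrees C. The cells were HepG2 CAGA-GFP in 1% FBS DMEM, stimulated with 500 pg/mL TGF-beta after compound addition. %Activity was normalised to no-cell wells (complete cell-killing) and DMSO (no toxicity), and curves were fitted and classified.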
Giardia killer = Giardia lamblia killing; Giardia lamblia trophozoite viability; activity change, % at 7.66 µM, hits read low; 0.15% of 340,000 active; AID 540267; in the data active means activity change below about -80%; inconclusive means between about -30% and that limit;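 further: parasites exposed to compound for two days anaerobically before the ATP read; on the % scale 0 is the no-effect control and ±100 the full control effect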
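Luminescent ATP signal served as the viability read-out, measured 15-30 min after adding ATP detection reagent to trophozoites that had been incubated with compounds for 48 hrs at 37 deg C anaerobically at 100 cells/well.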
HT1080 IDH1KD tx = HT-1080 IDH1 knockdown cell toxicity (counter line); HT-1080 IDH1 knockdown viability, ATP luminescence, 48 h; Potency, µM (titrated, usually from 46.1 µM), inactives show top-dose activity, negative = toxicity, most hits filed as cytotoxic; 2% of 360,000 active; AID 686971;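 further: potency means the concentration at half of the fitted maximal effect; 0% = DMSO wells and -100% = cell-free medium wells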
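Knockdown cells (IDH1KD HT-1080) received compounds 2 h after plating at 750 cells/well and were kept 48 h at 37 °C in 5% FBS RPMI. A CellTiter-Glo luminescence read gave % activity for curve fitting.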
IL1B secr inh = blocks inflammasome-driven IL-1 beta release | THP-1 LPS/ATP IL-1B secretion, AlphaLISA, 16 h; stronger effect = lower value | activity change, % at 57.5 µM | 4.7% of 360,000 active | AID 743279; in the data active means activity change below about -50%; inconclusive means mostly about -30% to -49%; further: on the % scale 0 is the no-effect control and ±100 the full control effect
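Secreted IL-1B measured by AlphaLISA bead assay after 16 h compound exposure of THP-1 cells; compounds (final up to 57.5 uM) added 1 h before LPS (250 ng/mL) and ATP (1.25 mM) stimulation; lower signal means less secretion.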
TGFb SMAD3 inh = inhibitors of TGF-b signaling; HepG2 CAGA-GFP TGF-b/SMAD3 reporter, GFP fluorescence, 18 h; TGF-beta stimulated, 500 pg/mL final; Potency, µM (titrated, usually from 46.1 µM), for the others: at the highest dose activity, negative = inhibition, usual class: inhibitors; 1.2% of 410,000 active; AID 588855; further: potency means the concentration at half of the fitted maximal effect; on the % scale 0 is the no-effect control and ±100 the full control effect; nearly all actives have a fitted effect of over 65% in size
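HEPG2 CAGA-GFP cells (1000/well, DMEM with 1% FBS) were pre-incubated 2 h at 37 degrees C, given compound by pin tool, then stimulated with TGF-beta at 500 pg/mL final for 18 h before per-cell GFP fluorescence imaging.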
HT1080-NT tox = kills 2HG-producing HT-1080-NT fibrosarcoma cells. HT-1080-NT fibrosarcoma viability, CellTiter-Glo ATP luminescence, 48 h. 1.6% of 360,000 active. AID 686970. Potency, µM (series often up to 46.1 µM), without a hit: at the top dose activity, negative = less viability, most hits filed as cytotoxic;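 further: NT is the 2HG producing partner of a matched IDH1 knockdown line; potency means the concentration at half of the fitted maximal effect; 0% = DMSO-treated cells and -100% = media-only wells without cells; nearly all actives have a fitted effect of over 55% in size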
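Viability by CellTiter-Glo luminescence after 48 h compound exposure at 37C of HT-1080-NT cells (750/well, RPMI, 5% FBS). % activity scaled between DMSO wells and medium-only wells, then curve-fitted and categorized by curve class.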
* marks the source's active call; other numbers are inactive results; ? = inconclusive; nt = no result given; ! = a repeat was not active. Unless noted, the call rests on the fitted dose curve; in most records, active means well fitted curve in the direction sought with a large enough effect; inconclusive means small, poorly fitted or top-dose-only effect, or another doubt; inactive means no such curve, though single readings can be large; an effect the other way counts as inactive or inconclusive.

SMILES	HepG2 tox	Giardia killer	HT1080 IDH1KD tx	IL1B secr inh	TGFb SMAD3 inh	HT1080-NT tox
CCc1nnc(N/N=C/c2ccc(N3CCC(C)CC3)c([N+](=O)[O-])c2)n1N	11.2µM*	-28.1	32.6µM*	59.4	10µM*	?
Cc1c(NS(=O)(=O)c2cccs2)cccc1-c1nc2cccnc2s1	-10.7%	-27.0	1.8%	14.5	?	?
COc1ccc2c(CNCCc3ccco3)c(C(=O)O)n(Cc3ccc(F)cc3)c2c1	-3.4%	nt	nt	nt	-15.6%	nt
COc1ccc(NC(=O)CN(C)C(=O)c2ccccc2OCC(=O)Nc2cccc(C(F)(F)F)c2)cc1	-0.6%	15.3	0.0%	-2.8	-22.7%	-4.8%
CCOc1ccc(S(=O)(=O)N(C)c2ccc(OCC(=O)Nc3nc4ccccc4s3)cc2)cc1	-28.9%	4.2	6.51µM*	7.7	?	-11.2%
CN(c1ccc(F)cc1)S(=O)(=O)N1CCCC(C(=O)NCc2ccccc2Cl)C1 (stereo unspecified)	-25.2%	nt	nt	nt	11.2µM*	nt
O=C(NCC1CCN(Cc2cccc(Cl)c2)CC1)Nc1ccc(F)c(Cl)c1	-112.8%	nt	nt	nt	22.4µM*	nt
Cc1ccsc1C(=O)C1CCCN(Cc2cn(C)nc2-c2ccccc2)C1 (stereo unspecified)	-13.6%	2.1	-0.6%	-1.9	-9.3%	-3.0%
Cc1ccc(S(=O)(=O)NC(C)(C)CN2CCC(Cc3ccccc3)CC2)cc1	-26.2%	7.4	?	?	17.8µM*	?
COc1ccc([N+](=O)[O-])cc1C(=O)Nc1ccc(Cc2ccncc2)cc1	-26.7%	-10.4	1.4%	2.2	0.0%	12.7%
CC[C@@H](C)[C@@H]1CN([C@@H](C)CN2CCC[C@H]2CN2C(N)=NC[C@H]2CC(C)C)C(=N)N1CCCC1CCCC1	-2.6%	8.5	-1.1%	?	1.0%	0.1%
CCOC(=O)C(C)(C)N(Cc1ccccc1C)S(=O)(=O)c1ccc(Cl)c([N+](=O)[O-])c1	-20.9%	-5.5	?	-96.8*	6.8%	?
COC(=O)Nc1nc2ccc(-c3n[nH]c(=O)c4ccccc34)cc2[nH]1	0.8%	10.1	?	60.0	0.0%	-4.9%
CC1CCCCN1C(=O)c1cccc(NC2=C(Cl)C(=O)N(Cc3ccccc3)C2=O)c1 (stereo unspecified)	0.5%	17.2	?	-88.1*	?	?
COc1ccc(CN(CC(=O)NC2CCCC2)C(=O)c2ccc(-c3ccccc3)[nH]2)cc1	0.8%	-20.9	-6.0%	-67.9*	3.0%	?
O=[N+]([O-])c1cccc(S(=O)(=O)N2CCN(S(=O)(=O)N3CCOCC3)CC2)c1	-24.6%	-26.1	0.1%	-6.2	4.0%	14.2%
COc1ccc(-n2cc(CN3CCCC3)c(-c3cccc(F)c3)n2)cc1	-9.0%	5.9	-17.6%	-76.8*	-7.4%	-7.9%
Cc1ccc(NC(=O)NCCCN2CCCC2=O)cc1Cl	5.2%	16.2	2.9%	0.0	-19.0%	3.0%
O=C(Nc1ccccc1C(=O)NC1CC1)c1ccc([N+](=O)[O-])o1	27.2%	?	-25.3%	-93.3*	?	-0.7%
Cc1ccc(NC(=O)N(O)C2CCCCC2C#N)cc1 (stereo unspecified)	4.1%	-4.2	13.6%	-2.0	5.3%	9.1%
Cc1ccccc1-c1cccc([C@@H]2C[C@H]3[C@H](CON3C)CN2Cc2ccccc2)c1	-42.2%	-16.9	?	0.0	14.1µM*	-1.9%
CCSS(=O)(=O)c1cccc2cccnc12	-147.1%	-16.1	?	nt	?	32.6µM*
COc1ccc(Nc2nc(-c3ccccc3F)nc3ccccc23)cc1OC	-11.9%	?	-7.8%	-60.8*	1.7%	-9.5%
Cc1ccc(S(=O)(=O)NCc2ccc(C(=O)N3CCN(Cc4ccccc4)CC3)cc2)cc1	-28.6%	15.1	-19.3%	-79.4*	?	?
Cc1ccn(CC(=O)O)c(=O)c1	-6.3%	-12.8	-3.2%	11.4	-17.4%	-1.4%
SMILES	HepG2 tox	Giardia killer	HT1080 IDH1KD tx	IL1B secr inh	TGFb SMAD3 inh	HT1080-NT tox
COC(=O)c1ccc(Nc2nc(-c3ccc(C)cc3)nc3ccccc23)cc1	-17.2%	nt	nt	nt	0.0%	nt
CC1Cc2ccccc2N1CC(=O)NC(=O)NCc1ccco1 (stereo unspecified)	-5.3%	-16.4	-13.1%	113.1	-22.0%	-24.1%
Cc1cc(C)cc(N(C(=O)CNC(=O)c2cccs2)C(C(=O)NC2CCCC2)c2cccnc2)c1 (stereo unspecified)	6.1%	-14.0	-6.5%	11.7	12.0%	2.3%
COc1ccc(C(=O)CCS(=O)(=O)c2ccc(C)cc2)cc1	7.08µM*	2.2	?	?	?	8.3%
O=C(N/N=C/c1ccc(F)cc1)c1cc(-c2ccco2)nc2ccccc12	-17.7%	15.2	16.4µM*	27.6	?	?
COc1ccc(-c2nc3ccccn3c2NCc2ccc3c(c2)OCO3)cc1	-33.8%	5.7	-16.4%	-27.5	3.0%	-28.3%
O=C(NC(c1ccccc1)c1ccsc1)C1CCN(Cc2ccccc2)CC1 (stereo unspecified)	-4.0%	nt	6.6%	48.9	21.7%	-4.7%
O=C(c1ccccc1)N1CCN(C2CC3CCC2C3)CC1 (stereo unspecified)	1.0%	1.4	13.1%	-5.9	3.2%	7.1%
O=c1[nH]cnc2sc3c(c12)CCCCC3	-8.9%	-25.6	-5.2%	16.9	6.8%	-2.5%
CN(C)c1ccc(N=Nc2ccc(S(N)(=O)=O)cc2)cc1	-1.6%	?	-1.7%	-23.5	4.1%	-6.3%
Cc1c(Cl)cccc1-n1ncc(C(=O)Nc2ccc(F)cc2F)c1C1CCN(C(=O)OC(C)(C)C)CC1	-8.3%	nt	nt	nt	?	nt
CCOc1cc(CNC2CCCC2)cc(Cl)c1OCc1ccccc1	-115.7%	5.4	?	-23.6	0.0%	20.6µM*
CCn1cc([N+](=O)[O-])c(C(=O)N2N=C(c3ccc(Cl)c(Cl)c3)CC2c2ccccc2O)n1 (stereo unspecified)	-101.9%	-3.1	?	-85.1*	11.2µM*	23.1µM*
CCCCCCCCSc1nnc2[nH]c(=O)cc(N)n12	-120.1%	14.1	-4.4%	-7.2	0.0%	0.3%
CCOC(=O)C1(C)CCN1C(=O)c1ccoc1 (stereo unspecified)	8.6%	nt	9.3%	4.0	-3.4%	18.1%

Bioassay records deposited in PubChem BioAssay by National Center for Advancing Translational Sciences (NCATS).
